An excerpt weighted towards active compounds, which were near 4.1% of everything screened.
Autofluor counter = compound fluorescence in toxin protease inhibitor counterscreen; hit rate 3.1% among 360,000; fluorescence intensity (test concentration not listed); compound autofluorescence counterscreen, microsphere flow cytometry; hits give high values; in the data active means fluorescence intensity above about 16000; inconclusive means no clear call, values can overlap the other calls
MazF activator = increases E. coli MazEF RNase cleavage of RNA | activation, % at 20 µM | AID 504720 | FAM/BHQ RNA-DNA oligo cleavage fluorescence, 5 h | hit rate 0.32% among 350,000; in the data active means activation above about 50%
DUSP3 inh = blocks human VHR1 dual specificity phosphatase; recombinant VHR phosphatase, pNPP absorbance; inhibition, % at 13.3 µM; P51452; hit rate 0.52% among 290,000; in the data active means inhibition above about 50%
Anthrax LF prot = blocks Bacillus anthracis lethal factor protease; hit rate 0.12% among 360,000; multiplex microsphere protease cleavage assay, LF; inhibition, % at 10 µM; P15917
Target sequence (P15917 whole entry, looked up): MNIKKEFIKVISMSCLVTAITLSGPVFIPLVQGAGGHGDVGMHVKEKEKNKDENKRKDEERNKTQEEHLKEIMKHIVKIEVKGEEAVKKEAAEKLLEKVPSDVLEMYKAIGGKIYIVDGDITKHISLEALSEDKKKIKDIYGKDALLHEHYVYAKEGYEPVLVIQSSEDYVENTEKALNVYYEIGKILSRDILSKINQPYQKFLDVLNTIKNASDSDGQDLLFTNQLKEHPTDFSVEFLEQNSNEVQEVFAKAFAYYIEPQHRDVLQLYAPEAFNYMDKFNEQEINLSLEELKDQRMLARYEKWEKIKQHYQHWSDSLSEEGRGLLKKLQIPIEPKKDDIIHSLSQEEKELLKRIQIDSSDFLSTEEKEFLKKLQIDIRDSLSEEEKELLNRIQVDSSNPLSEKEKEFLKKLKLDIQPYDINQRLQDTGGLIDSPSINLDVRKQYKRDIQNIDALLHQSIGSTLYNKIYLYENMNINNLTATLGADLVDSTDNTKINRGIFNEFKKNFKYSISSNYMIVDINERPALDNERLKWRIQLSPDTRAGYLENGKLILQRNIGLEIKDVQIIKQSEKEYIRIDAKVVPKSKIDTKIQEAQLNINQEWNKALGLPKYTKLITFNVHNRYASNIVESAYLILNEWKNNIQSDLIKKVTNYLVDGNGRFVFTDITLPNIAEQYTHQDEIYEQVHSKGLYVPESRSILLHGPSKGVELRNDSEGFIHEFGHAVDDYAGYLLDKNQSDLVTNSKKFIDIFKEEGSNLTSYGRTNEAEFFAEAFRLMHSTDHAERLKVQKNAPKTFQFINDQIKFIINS
BoNT-A LC inh2 = blocks Botulinum neurotoxin A light chain protease; hit rate 0.17% among 360,000; inhibition, % at 10 µM; multiplex microsphere protease substrate cleavage, flow cytometry; AID 588499
BoNT-F LC inh = inhibitors of Botulinum neurotoxin F light chain protease. hit rate 0.22% among 360,000. Multiplex microsphere protease cleavage assay, flow cytometry. inhibition, % at 10 µM. AID 588497; in the data active means inhibition above about 35%, passing the limit was not always enough; inconclusive means no clear call, values can overlap the other calls
Hits are given with their value. Unless noted, no stated cut-off is given here; in the data, active means inhibition above about 30%; inconclusive means no clear call, values can overlap the other calls; inactive means below that.

Screening Cc1c(OCc2nn[nH]n2)ccc2c3c(c(=O)oc12)CCCC3 returned Autofluor counter 22827, MazF activator inactive, DUSP3 inh inactive, Anthrax LF prot inactive, BoNT-A LC inh2 inactive and BoNT-F LC inh inactive.
For CCOc1ccc(NC(=O)CN(C)C(=O)C2CC(=O)N(c3cccc(SC)c3)C2)cc1OCC (stereo not drawn) the results were Autofluor counter inactive, MazF activator inactive, Anthrax LF prot inactive, BoNT-A LC inh2 inactive and BoNT-F LC inh inactive.
For CC1=CC2=C(OC1N(C)C)c1cccc3cccc(c13)C2=O (stereo not drawn) the results were Autofluor counter 21836, MazF activator inactive, DUSP3 inh inactive, Anthrax LF prot inactive, BoNT-A LC inh2 inactive and BoNT-F LC inh inactive.
Screening CCOC(=O)c1c(-c2ccccc2)nc2ccc(C)cn12 returned Autofluor counter 19967, MazF activator inactive, DUSP3 inh inactive, Anthrax LF prot inactive, BoNT-A LC inh2 inconclusive and BoNT-F LC inh inactive.
For O=C(c1ccccc1)N1N=C(c2ccccc2O)CC1c1ccccc1 (stereo not drawn) the results were Autofluor counter inactive, MazF activator inactive, Anthrax LF prot inactive, BoNT-A LC inh2 inactive and BoNT-F LC inh inactive.
For COC(=O)c1sccc1NC(=O)c1csc(C)c1 the results were Autofluor counter 16143, MazF activator inactive, DUSP3 inh inactive, Anthrax LF prot inactive, BoNT-A LC inh2 inactive and BoNT-F LC inh inactive.
Cc1cc(NC(=O)COC(=O)Cn2[nH]c(=O)c3ccccc3c2=O)c([N+](=O)[O-])cc1C was read as Autofluor counter inactive, MazF activator inactive, Anthrax LF prot inactive, BoNT-A LC inh2 inactive and BoNT-F LC inh inactive.
For O=S1(=O)NC(=NCc2ccccc2)c2ccccc21 the results were Autofluor counter 19517, MazF activator inactive, DUSP3 inh inactive, Anthrax LF prot inactive, BoNT-A LC inh2 inconclusive and BoNT-F LC inh inactive.
Cc1ccccc1CNC(=O)c1ccc2nc(N3CCOCC3)sc2c1 was read as Autofluor counter inactive, MazF activator inactive, DUSP3 inh inactive, Anthrax LF prot inactive, BoNT-A LC inh2 inactive and BoNT-F LC inh inactive.
`COC(=O)NNC(=O)COc1ccc(Br)c(C)c1` gave Autofluor counter inactive, MazF activator inactive, DUSP3 inh inactive, Anthrax LF prot inactive, BoNT-A LC inh2 inactive and BoNT-F LC inh inactive.
`Cc1ccc(C(=O)n2cnnc2N)cc1` gave Autofluor counter 21599, MazF activator inactive, DUSP3 inh inactive, Anthrax LF prot inactive, BoNT-A LC inh2 inconclusive and BoNT-F LC inh inactive.
Screening COc1ccccc1NC(=O)c1ccc2nc(C)c(C)nc2c1 returned Autofluor counter inactive, MazF activator inactive, DUSP3 inh inactive, Anthrax LF prot inactive, BoNT-A LC inh2 inactive and BoNT-F LC inh inactive.
For COC(=O)COc1ccc(NC(=O)Cn2nc(-c3ccccc3)c3ccccc3c2=O)cc1 the results were Autofluor counter inactive, MazF activator inactive, DUSP3 inh inactive, Anthrax LF prot inactive, BoNT-A LC inh2 inactive and BoNT-F LC inh inactive.
CCc1nc2ccc(C(=O)NCCOc3ccc(OC)cc3)cn2c1N(C=O)Cc1ccc(OC)cc1 was read as Autofluor counter inactive, Anthrax LF prot inactive, BoNT-A LC inh2 inactive and BoNT-F LC inh inactive.
For O=C(NCc1cc2ccccc2[nH]1)C1CCC(=O)N(CC2CCCCC2)C1 (stereo not drawn) the results were Autofluor counter inactive, MazF activator inactive, Anthrax LF prot inactive, BoNT-A LC inh2 inactive and BoNT-F LC inh inactive.
`C[C@@H]1CN([C@@H](C)CO)C(=O)CCCn2cc(nn2)CO[C@H]1CN(C)C(=O)Oc1ccccc1` gave Autofluor counter inactive, MazF activator inactive, Anthrax LF prot inactive, BoNT-A LC inh2 inactive and BoNT-F LC inh inactive.
For CCOc1cc(NC(=O)c2ccco2)c(OCC)cc1NC(=O)Cc1ccc(OC)c(OC)c1 the results were Autofluor counter 20919, MazF activator inactive, DUSP3 inh inactive, Anthrax LF prot inactive, BoNT-A LC inh2 inactive and BoNT-F LC inh inactive.
CCC(=O)Nc1cc(Cl)ccc1C(=O)O was read as Autofluor counter 19235, MazF activator inactive, DUSP3 inh inactive, Anthrax LF prot inactive, BoNT-A LC inh2 inconclusive and BoNT-F LC inh inactive.
For N=c1c2c(n(Cc3ccc(Cl)cc3)c3c1CCC3)CCC2 the results were Autofluor counter 20485, MazF activator inactive, DUSP3 inh inactive, Anthrax LF prot inactive, BoNT-A LC inh2 inactive and BoNT-F LC inh inactive.
COc1ccccc1-n1c(C)cc(SC)c(C(C)=O)c1=S was read as Autofluor counter inactive, MazF activator inactive, DUSP3 inh 52, Anthrax LF prot inactive, BoNT-A LC inh2 inactive and BoNT-F LC inh inactive.
CCc1nc2ccc(C(=O)NCCCn3ccnc3)cn2c1N(C)C(=O)c1cccc(OC)c1 was read as Autofluor counter inactive, Anthrax LF prot inactive, BoNT-A LC inh2 inactive and BoNT-F LC inh inactive.
`COc1cc(C(=O)NCC(c2cccs2)N2CCOCC2)cc(Br)c1OCc1ccccc1` (stereo not drawn) gave Autofluor counter inactive, MazF activator inactive, Anthrax LF prot inactive, BoNT-A LC inh2 inactive and BoNT-F LC inh inactive.
CC(=O)c1cc2c(cc1NC(=O)CSc1nnc(C3CC3)n1C)OCO2 was read as Autofluor counter inactive, MazF activator inactive, Anthrax LF prot inactive, BoNT-A LC inh2 inactive and BoNT-F LC inh inactive.
Screening O=C(Nc1ccccc1)C1CCN(S(=O)(=O)c2cccs2)CC1 returned Autofluor counter inactive, MazF activator inactive, Anthrax LF prot inactive, BoNT-A LC inh2 inactive and BoNT-F LC inh inactive.
N#CC(C#N)=C1C=C2C=C(N3CCCCC3)CCC2CC1 (stereo not drawn) was read as MazF activator active and DUSP3 inh inactive.
Screening O=C(NC1CCN(S(=O)(=O)c2ccc(F)cc2)CC1)c1ccc(F)cc1 returned Autofluor counter inactive, MazF activator inactive, DUSP3 inh 56, Anthrax LF prot inactive, BoNT-A LC inh2 inactive and BoNT-F LC inh inconclusive.
Screening CC1(C)Oc2ccc(C(=O)NC3CCCC3)cc2N(CC(=O)NC2CCCCC2)C1=O returned Autofluor counter 17996, MazF activator inactive, DUSP3 inh inactive, Anthrax LF prot inactive, BoNT-A LC inh2 inactive and BoNT-F LC inh inactive.
COc1ccc(NC(=O)C2CCN(C(=O)NCc3ccccc3)CC2)cc1 was read as Autofluor counter 16148, MazF activator inactive, DUSP3 inh inactive, Anthrax LF prot inactive, BoNT-A LC inh2 inactive and BoNT-F LC inh inactive.
Screening Cn1c(SCC(=O)N/N=C/C=C\c2ccco2)nc2ccccc21 returned Autofluor counter 22987, MazF activator inactive, DUSP3 inh inactive, Anthrax LF prot inactive, BoNT-A LC inh2 inactive and BoNT-F LC inh inactive.
Screening O=C(NC1CCCCC1)C1CN(S(=O)(=O)c2ccccc2)CCN1S(=O)(=O)c1ccccc1 (stereo not drawn) returned Autofluor counter 24405, MazF activator inactive, DUSP3 inh inactive, Anthrax LF prot inactive, BoNT-A LC inh2 inactive and BoNT-F LC inh inactive.
